Coupling enz – inhibits coupling enzyme system, counter-screen for aldolase hits; hit rate 0.67% among 290,000; coupling enzyme system counterscreen, AmpLite Red fluorescence; activity change, negative = inhibition, % at 58.2 µM, hits read low; AID 2472; in the data active = activity change below about -30%
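Activity here indicates interference with the coupling reaction, not aldolase inhibition. Compounds at 57.5 uM final met coupling enzymes for 10 min at RT; substrate and AmpLite Red detection followed, with a 525/598 nm fluorescence read after 20 min.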
Tau fibril FP – tau fibrillization inhibition (FP); Potency, µM (series often up to 57.7 µM), most hits filed as inhibitors; hit rate 0.39% among 280,000; K18 P301L tau heparin fibrillization, Alexa594 FP, 6 h; also: nearly all actives have a fitted effect of over 55% in size
Target sequence (P10636 561-689 P618L limits assumed): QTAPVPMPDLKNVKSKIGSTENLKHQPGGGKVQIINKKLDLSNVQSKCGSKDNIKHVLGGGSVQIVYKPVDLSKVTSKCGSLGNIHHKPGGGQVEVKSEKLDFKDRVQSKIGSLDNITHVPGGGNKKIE
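Compound effects on tau fibrillization are measured by Alexa 594 fluorescence polarization (ex 555, em 632 nm). K18 P301L tau is used at 15 uM with 0.24 uM labeled tracer, and 20 uM heparin induces aggregation over 6 hr at 37 C.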
Tau fluor cs – counter-screen for tau fibril formation inhibitors; hit rate 0.93% among 280,000; tau K18 P301L Alexa594 fluorescence, heparin fibrillization; AID 1463; Potency, µM (series often up to 57.7 µM); also: nearly all actives have a fitted effect of over 55% in size
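Human tau K18 P301L (15 uM unlabeled, 0.24 uM Alexa 594-labeled) in 100 mM sodium acetate pH 7 with 20 uM heparin, 6 hr at 37 C. ThT 30 uM added, 1 hr ambient; Alexa 594 FP and total fluorescence read at 555/632 nm.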
Tau ThT inhib – inhibitors of human tau fibril formation, thioflavin T binding; Potency, µM (series often up to 57.4 µM), most hits filed as inhibitors; P10636; recombinant tau K18 P301L, heparin-induced fibrillization, ThT fluorescence; hit rate 2.1% among 270,000; also: nearly all actives have a fitted effect of over 55% in size
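ThT emission at 510 nm, taken 1 hr after adding 30 uM dye, quantifies aggregates formed when 20 uM heparin acts on human tau K18 P301L for 6 hr at 37 C.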
Sfp inh – blocks B. subtilis Sfp PPTase activity; Q9F4F7; Biochemical Sfp PPTase activity, qHTS; Potency, µM, most hits filed as inhibitors; hit rate 3.5% among 310,000;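 also: the enzyme is Sfp with the accession as filed and its product quenches rhodamine fluorescence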
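Buffer: 50 mM Hepes-Na pH 7.6, 10 mM MgCl2, 0.01% Nonidet P-40, 0.01% BSA. Enzyme 15 nM, pre-exposed to compound 15 min; substrates then added and fluorescence change tracked over 30 min.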
JMJD2E inh – JMJD2E (human) inhibition | B2RXH2 | JMJD2E catalytic domain, FDH-coupled NADH fluorescence (FDH is formaldehyde dehydrogenase) | Potency, µM (top dose mostly 57.1 µM), most hits filed as inhibitors | hit rate 1.6% among 230,000 | AID 2147; active = well fitted inhibition curve with a large enough effect, not every such curve was filed as active; inconclusive = small, poorly fitted or top-dose-only effect, or another doubt; inactive = no such curve, though single readings can be large or run the other way; also: nearly all actives have a fitted effect of over 50% in size
Target sequence (B2RXH2 1-337 limits assumed): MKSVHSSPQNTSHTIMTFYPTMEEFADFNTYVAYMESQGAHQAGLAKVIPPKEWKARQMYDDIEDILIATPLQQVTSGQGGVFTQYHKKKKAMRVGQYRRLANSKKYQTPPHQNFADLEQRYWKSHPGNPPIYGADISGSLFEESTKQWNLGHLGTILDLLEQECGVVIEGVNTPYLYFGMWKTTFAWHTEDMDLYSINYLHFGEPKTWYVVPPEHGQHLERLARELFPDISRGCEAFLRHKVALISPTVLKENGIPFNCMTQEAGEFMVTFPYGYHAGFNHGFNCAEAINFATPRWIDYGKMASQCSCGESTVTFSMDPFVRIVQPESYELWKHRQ
Each line names hits and unclear results; the compound was inactive in the other large screens; [ ] = dose if it differs, or a comment. A selection: hits, their analogues and other compounds. The true share with any hit is near 5.3%. Unless noted, calls follow the shape of the dose curve; as a rule, active = well fitted curve in the direction sought with a large enough effect; inconclusive = small, poorly fitted or top-dose-only effect, or another doubt; inactive = no such curve, though single readings can be large; an effect the other way counts as inactive or inconclusive.

CCC(=O)c1ccc2ncccc2c1	none
COC/C=C/C1=CC2=CC(=O)C(C)(OC(=O)C3CCCC3)C(=O)C2=CO1 (centres undefined)	Tau fibril FP 10µM, Tau fluor cs inconclusive, Tau ThT inhib 25.1µM, Sfp inh 79.4µM
O=C(O)/C=C\C(=O)Nc1ccccc1F	none
CCC1Oc2ccc(C)cc2N(CC(=O)N(Cc2ccc(C)o2)C2CCCC2)C1=O (centres undefined)	Tau ThT inhib inconclusive, Sfp inh 18µM, JMJD2E inh inconclusive
COc1ccc(C(=O)Nc2ccc(NC(=O)c3ccco3)cc2)cc1	none (no result: Tau fibril FP, Tau fluor cs, Tau ThT inhib, JMJD2E inh)
COc1ccc(C2C(C(N)=O)=C(C)Nc3nc(SCc4ccccc4Cl)nn32)cc1OC (centres undefined)	none (no result: Coupling enz, Sfp inh, JMJD2E inh)
CC1CCCCN1S(=O)(=O)c1ccc2c(c1)oc(=O)n2CC(=O)Nc1ccc(Cl)cc1 (centres undefined)	Tau fibril FP inconclusive, Tau fluor cs inconclusive (no result: Coupling enz, Sfp inh, JMJD2E inh)
Oc1cccc(C(=S)N2CCC(Cc3ccccc3)CC2)c1	Sfp inh 35µM (no result: Tau fibril FP, Tau fluor cs, Tau ThT inhib, JMJD2E inh)
O=C(CN1C(=O)c2ccccc2C1=O)NN1C(=O)c2ccccc2C1=O	Tau fibril FP inconclusive, Tau ThT inhib inconclusive, Sfp inh 45µM, JMJD2E inh inconclusive
CC(C)c1nnc(N2C(=O)c3oc4ccccc4c(=O)c3C2c2ccccc2F)s1 (centres undefined)	none (no result: Coupling enz, Sfp inh, JMJD2E inh)
S=C(NCc1ccncc1)Nc1ccc(Cl)c(Cl)c1	Tau fibril FP inconclusive
O=C1C=C(O)c2c(O)cccc2C1=O	Tau ThT inhib inconclusive, Sfp inh inconclusive, JMJD2E inh 6.31µM
CNc1ccccc1C(=O)N1CCc2c([nH]c3ccccc23)C1=O	JMJD2E inh inconclusive
CC(C)CCSc1cc(NCCO)c([N+](=O)[O-])c2nonc12	Tau ThT inhib inconclusive
O=[N+]([O-])c1cc2c(cc1CN1CCN(CCOCCO)CC1)OCO2	Sfp inh 79.4µM (no result: Tau fibril FP, Tau fluor cs, Tau ThT inhib, JMJD2E inh)
CC1CCN(C(=O)c2c(NC(=O)c3ccccc3F)sc3c2CCC(C(C)(C)C)C3)CC1 (centres undefined)	none (no result: Coupling enz, Sfp inh, JMJD2E inh)
CCN1C(=O)/C(=C/c2ccc(C)s2)SC1=Nc1ccc(OC)cc1	none
CCOc1cc(C2C(C(=O)OC)=C(C)NC3=C2C(=O)c2ccccc23)cc(Cl)c1O (centres undefined)	Tau fibril FP inconclusive, Tau fluor cs 7.94µM[quencher], Tau ThT inhib inconclusive (no result: Coupling enz, Sfp inh, JMJD2E inh)
Nc1cc(N2CCCCC2)c(Cl)cc1[N+](=O)[O-]	Tau fluor cs inconclusive, Tau ThT inhib 13µM
COc1cc(C)c(/C=C/C(C)=C/C=C/C(C)=C/C(=O)O)c(C)c1C	Tau fluor cs inconclusive, Tau ThT inhib 25µM (no result: Coupling enz, JMJD2E inh)
Cc1ccc(C(c2cc(Cl)c3cccnc3c2O)N2CCN(C)CC2)cc1 (centres undefined)	Sfp inh 35µM (no result: Tau fibril FP, Tau fluor cs, Tau ThT inhib, JMJD2E inh)
CCOC(=O)/C=C/CCC/C=C/C(=O)c1ccccc1	Tau ThT inhib inconclusive
Cc1cc(=O)[nH]c(N/N=C/c2ccc(F)cc2)n1	none (no result: Tau fibril FP, Tau fluor cs, Tau ThT inhib, JMJD2E inh)
Fc1ccccc1CN1CCCN(C(=S)Nc2cccc(Cl)c2)C1	Tau fibril FP 32µM, Tau fluor cs inconclusive
COc1ccc(C2c3[nH]c4ccc(OC)cc4c3CCN2C(=O)Nc2ccccc2)cc1 (centres undefined)	Tau fluor cs inconclusive (no result: Coupling enz, Sfp inh, JMJD2E inh)
COc1ccc(N2CSC3=C(C#N)C(c4cc(OC)ccc4OC)CC(=O)N3C2)c(OC)c1 (centres undefined)	Coupling enz -46, Tau fibril FP 28µM, Tau fluor cs inconclusive, Tau ThT inhib 13µM, Sfp inh 3.2µM
C/C(=N\Nc1nc(C)cc(=O)[nH]1)C1CC1	Tau ThT inhib inconclusive, Sfp inh 39.8µM
COc1cccc2c1OC(=O)CC2c1ccccc1C (centres undefined)	none (no result: JMJD2E inh)
COc1ccc(Cl)cc1Nc1nc2ccc(C(=O)c3ccccc3)cc2n2cnnc12	none (no result: Coupling enz, Sfp inh, JMJD2E inh)
COc1cc([N+](=O)[O-])cc2sc(NC(C)=O)nc12	Tau ThT inhib inconclusive, Sfp inh 40µM
CCC(=O)Nc1ccc(-c2nnc3c4ccccc4c(C)nn23)cc1	Tau fibril FP inconclusive (no result: Coupling enz, Sfp inh, JMJD2E inh)
Cc1ccc(S(=O)(=O)/N=C(/NC(=S)Nc2cccc(C)c2)c2ccccc2)cc1	Tau ThT inhib inconclusive, Sfp inh 50µM
CCOC(=O)CCN1C(=O)[C@H]2[C@H]3[C@H](O)[C@H](O)C/C(=N/OCC(C)C)[C@H]3CC[C@@H]2C1=O	none (no result: JMJD2E inh)
Cc1cccc(CSc2nc3c(cc2C#N)CCC3)c1	none
Cc1ccc(NS(=O)(=O)c2cc(NC(=O)C(C)Oc3ccccc3)ccc2C)c(C)c1 (centres undefined)	none
COc1ccc2c(c1)O/C(=C\c1sccc1C)C2=O	Tau ThT inhib inconclusive, Sfp inh 45µM, JMJD2E inh inconclusive
COC(=O)c1ccc(CSc2nc(C)nc3sc(C)c(C)c23)o1	Sfp inh 25.1µM
Cc1ccc(-n2nc(-c3ccc(OC(F)(F)F)cc3)cc2N)cc1C	Tau fluor cs 11µM[quencher], Tau ThT inhib inconclusive, JMJD2E inh inconclusive
COc1cccc(CNC(=O)c2ccc3c(c2)N(C)C(=O)C2CCCCN32)c1 (centres undefined)	none (no result: Coupling enz, Sfp inh, JMJD2E inh)
CN(NS(C)(=O)=O)c1ncc(C(F)(F)F)cc1Cl	Sfp inh 79.4µM
